Source: PubChem BioAssay (National Center for Advancing Translational Sciences (NCATS))
USP1-UAF1 inh – inhibitors of human USP1/UAF1 deubiquitinase. Potency, µM (highest dose often 57.1 µM), inactives show top-dose activity change, negative = inhibition, most hits filed as inhibitors. recombinant USP1/UAF1, Ub-Rhodamine cleavage fluorescence. 390,000 compounds, 0.23% hits. O94782; also: % is scaled to controls: 0 for no effect and ±100 for the full control effect; nearly all actives have a fitted effect of over 60% in size
Target sequence (O94782 whole entry, looked up): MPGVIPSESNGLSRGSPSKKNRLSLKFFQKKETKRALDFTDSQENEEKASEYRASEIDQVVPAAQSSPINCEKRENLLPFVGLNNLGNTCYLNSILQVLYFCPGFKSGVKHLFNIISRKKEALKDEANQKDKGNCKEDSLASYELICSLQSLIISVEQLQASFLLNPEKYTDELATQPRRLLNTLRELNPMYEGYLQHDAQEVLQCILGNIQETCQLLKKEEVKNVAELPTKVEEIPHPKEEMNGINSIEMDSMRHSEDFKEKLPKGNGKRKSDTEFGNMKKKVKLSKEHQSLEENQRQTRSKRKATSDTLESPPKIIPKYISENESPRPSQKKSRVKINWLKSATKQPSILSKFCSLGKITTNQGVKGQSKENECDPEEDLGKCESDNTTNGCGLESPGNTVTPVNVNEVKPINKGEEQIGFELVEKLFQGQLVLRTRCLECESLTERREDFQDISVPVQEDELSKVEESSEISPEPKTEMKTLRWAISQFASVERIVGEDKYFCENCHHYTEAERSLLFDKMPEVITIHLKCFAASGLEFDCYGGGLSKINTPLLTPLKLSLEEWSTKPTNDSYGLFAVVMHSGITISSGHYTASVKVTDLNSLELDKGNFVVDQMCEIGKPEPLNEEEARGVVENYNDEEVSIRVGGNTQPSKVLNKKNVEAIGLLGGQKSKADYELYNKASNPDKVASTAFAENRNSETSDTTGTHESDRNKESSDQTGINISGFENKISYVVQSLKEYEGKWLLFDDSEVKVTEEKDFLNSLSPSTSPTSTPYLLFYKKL
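In this screen, compounds sit with the deubiquitinase complex (1nM) for 15 min at room temperature before Ub-Rho is added at 150nM final. Fluorescence rise is then followed for 6 reads every 60 seconds.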
EPAC2 antag – EPAC2 (human) antagonism; Q8WZA2; EPAC2 GEF exchange of Rap1B-BODIPY-GDP, fluorescence; Potency, µM (top dose mostly 114 µM), for the others: top-dose activity, negative = inhibition, usual class: inhibitors; 360,000 compounds, 0.18% hits; AID 720708; also: % is scaled to controls: 0 for no effect and ±100 for the full control effect; nearly all actives have a fitted effect of over 45% in size
GLP1R cytotox – cytotoxicity counter-screen for GLP-1 receptor inverse agonists; Potency, µM (series often up to 38.3 µM), inactives show top-dose activity change, negative = inhibition, hits mostly inhibitors; AID 624418; HEK293 cAMP-luciferase reporter cells, luminescence, 24 h; 410,000 compounds, 0.13% hits;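 also: loss of luciferase light is scored as toxicity; % is scaled to controls: 0 for no effect and ±100 for the full control effect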
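Here, cytotoxicity is scored as loss of luminescence. The MLSMR collection was tested on cells seeded in medium containing 10% Nu serum, with a 24 hr compound exposure preceded by 12 hours of culture.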
EPAC1 antag – blocks human EPAC1 exchange factor; O95398; EPAC1 GEF assay, Rap1b-BODIPY-GDP exchange fluorescence; Potency, µM (top dose mostly 115 µM), for the others: at the highest dose activity change, negative = inhibition, hits mostly inhibitors; 360,000 compounds, 0.14% hits; AID 720709;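 also: plate controls were vehicle for no effect and positive control for full effect; nearly all actives have a fitted effect of over 50% in size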
EPAC2 ag – agonists of human EPAC2 (RAPGEF4); Potency, µM (highest dose often 154 µM), without a hit: top-dose activation, hits mostly activators; EPAC2 activation, biochemical qHTS; response scale: 100% = 6.5 mM cAMP response; Q8WZA2; 360,000 compounds, 0.079% hits; also: nearly all actives have a fitted effect of over 50% in size
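qHTS, titration series. 100 nM EPAC2 / 250 nM Rap1B-BODIPY-GDP / 50 uM GDP; RT; ex 480/em 540 nm, 5-min reads to 30 min. Norm. to 6.5 mM cAMP = activation.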
EPAC1 agonist – activates human EPAC1 exchange factor; O95398; EPAC1 agonist qHTS, biochemical assay; response scale: 100% = response to 6.5 mM cAMP; Potency, µM (titrated, usually from 154 µM), for inactives: at the highest dose activation, hits mostly activators; 360,000 compounds, 0.073% hits; AID 720707; also: nearly all actives have a fitted effect of over 60% in size
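Read-out is the fluorescence drop as BODIPY-GDP leaves Rap1B (480 nm excitation, 540 nm emission), recorded every 5 minutes over 30 minutes. Reactions held 100 nM EPAC1, 250 nM Rap1B–BODIPY-GDP and 50 uM GDP, with 6.5 mM cAMP setting full activation.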
An asterisk follows results filed as active; i = inactive; ? = inconclusive; nt = not tested or not shown; [ ] = another dose, or the depositor's remark. Most compounds without a hit are left out; they make up all but 0.55% or so of the library. Calls follow the shape of the dose curve; as a rule, active = well fitted curve in the direction sought with a large enough effect; inconclusive = small, poorly fitted or top-dose-only effect, or another doubt; inactive = no such curve, though single readings can be large; an effect the other way counts as inactive or inconclusive. Potency is read from the fitted curve at half-maximal effect.

SMILES	USP1-UAF1 inh	EPAC2 antag	GLP1R cytotox	EPAC1 antag	EPAC2 ag	EPAC1 agonist
CC1=NOC(=O)/C1=C\c1ccc(-c2cc(Cl)ccc2Cl)o1	-6%	79µM*	5%	-12%	1%	3%
CCOc1ccc(CC2S/C(=N/N=C/c3ccco3)NC2=O)cc1 (centres undefined)	-22%	3%	-4%	27%	-2%	-8%
N#C/C(=N/Nc1ccc([N+](=O)[O-])cc1)C(=N)N1CCCCC1	-9%	-19%	11µM*	-13%	2%	-6%
CCn1c(N)nc2c1c(=O)n(C)c(=O)n2C	-27%	1%	8%	8%	0%	-15%
N#CC(Sc1ccccn1)c1ccc(Cl)cc1Cl (centres undefined)	-15%	25µM*	9%[7.66 µM]	-13%	21%	5%
COC(=O)c1sc(NC(=O)c2cc3nc(-c4ccc(Br)cc4)cc(C(F)(F)F)n3n2)c(C(=O)OC)c1C	-10%	nt	7%	nt	nt	nt
C=CC(=O)N1C/C(=C/c2ccccc2)C(=O)/C(=C\c2ccccc2)C1	-23%	-1%	?	?	2%	-17%
N=c1oc2c3c4c(cc2cc1C(=O)Nc1ccccc1)CCCN4CCC3	10µM*	i	i	i	112µM*	?
CCCOc1cccc(NC(=O)c2c(-c3ccccc3Cl)noc2C)c1	?	nt	23%	nt	nt	nt
COc1cc(/C=C/C(O)=C/C(=O)/C=C/c2ccc(O)cc2)ccc1O	28µM*	6%	3%	-29%	0%	-5%
O=C1C=C(Nc2cccc3cccnc23)c2ccccc2C1=O	18µM*	-25%	-27%	?	6%	1%
Cc1ccc(S(=O)(=O)Nc2ccc(O)c(Sc3ncn[nH]3)c2)cc1	?	-10%	-7%	18%	8%	15%
COC(=O)c1cc2c(n1S(=O)(=O)c1ccc(C)cc1)C(=O)C(=O)c1[nH]cc(C(=O)OCc3ccccc3)c1-2	?	5%	4µM*	-7%	-7%	-10%
Oc1ccc(NCc2cccs2)cc1	-17%	5%	?	56µM*	7%	12%
Cc1ccc(NS(=O)(=O)c2cccc(C(=O)NC3CCN(Cc4ccccc4)CC3)c2)c(C)c1	-21%	2%	11µM*	-7%	-5%	0%
O=c1oc2c(CN3CCCCC3)c(O)ccc2cc1-c1nc2ccccc2[nH]1	28µM*	33%	i	15%	30%	22%
O=C(C=Cc1ccccc1)c1cccs1	-25%	6%	-19%	-20%	8%	4%
COc1ccc(NC(=O)c2cccnc2NCCc2ccccc2)cc1	-15%	-4%	-30%	52%	32µM*	56µM*
Clc1ccccc1C(c1ccccc1)(c1ccccc1)n1ccnc1	-17%	14µM*	-5%	-4%	20%	5%
CCOc1cc(C(=O)N2CCc3c([nH]c4ccccc34)C2c2ccccc2)cc(OCC)c1OCC (centres undefined)	-26%	nt	0%	nt	nt	nt
COc1cc(Br)c(C(=O)c2nccc3cc(OC)c(OC)cc23)cc1OC	10µM*	-9%	3%	-5%	3%	9%
COc1cc(/C=C2/C(=O)c3cccc([N+](=O)[O-])c3C2=O)c(Br)cc1O	?	-5%	?	40µM*	-3%	-3%
Cc1ccc(S(=O)(=O)Nc2ccccc2C(=O)Nc2nc(-c3ccc(F)cc3)cs2)cc1	-12%	-24%	?	79µM*	-2%	9%
CNC(=S)N/N=C(\C)c1ccc2c(c1)OCCO2	-24%	2%	?	-15%	0%	4%
O=C1C=CC(=C(c2ccc(O)cc2)c2ccc(O)cc2)C=C1	-12%	4%	8.9µM*	-16%	-1%	8%
SMILES	USP1-UAF1 inh	EPAC2 antag	GLP1R cytotox	EPAC1 antag	EPAC2 ag	EPAC1 agonist
CCOC(=O)c1c(NC(=O)C(NCCN(C)C)c2ccccc2)sc2c1CCCC2 (centres undefined)	-11%	-16%	4µM*	?	0%	1%
CN(C)CCCNC(=O)C(=O)Nc1ccc2c(c1)N(S(=O)(=O)c1cccs1)CCC2	-4%	11%	-28%	11%	3%	-4%
Cc1ccc(CSC2=NCCN2S(=O)(=O)c2ccc(F)cc2)cc1	-16%	50µM*	19%	?	12%	8%
CC1CCN(c2nnc(-n3cccc3CNc3cccc(F)c3)s2)CC1	-19%	nt	1%	nt	nt	nt
COc1ccc(OC)c(C(=O)CCCC(=O)c2cc(OC)ccc2OC)c1	-8%	-12%	14%	-17%	22%	14%
O=C1C2C3CC(C2C(=O)N1c1cccc(Cl)c1)[C@H](O)C3O (some centres undefined)	-23%	4%	2%	-20%	1%	3%
COc1ccccc1NC(=O)C1=C(C)Nc2c(C(=O)Nc3ccc(F)cc3)cnn2C1c1cccc([N+](=O)[O-])c1 (centres undefined)	-25%	nt	-9%	nt	nt	nt
Cn1nc(-c2ccccn2)nc2c(=O)n(C)c(=O)nc1-2	0.032µM*	?	?	?	?	-5%
O=C(Nc1c(C(=O)N2CCN(c3ccccc3)CC2)oc2ccccc12)c1ccco1	-19%	nt	-1%	nt	nt	nt
CN(Cc1ccccc1)C(=O)c1cc2c(s1)-c1ccc(Cl)cc1SC2	-15%	nt	-2%	nt	nt	nt
COc1ccc(-n2c(CCC(=O)O)ccc2-c2ccccc2)c(OC)c1	-16%	nt	0%	nt	nt	nt
Cc1ccc(-n2c3c(c(=O)[nH]c2=O)C(NC(=O)C(C)(C)C)(C(F)(F)F)C(=O)N3)cc1 (centres undefined)	-5%	nt	20%	nt	nt	nt
CCCOC1CCCN(C(=O)c2ccc(OC3CCN(C(=O)COC)CC3)cc2)C1 (centres undefined)	6%	-9%	10µM*	-20%	1%	-23%
O=C(O)c1ccc(NC2=C(n3nnc4ccccc43)C(=O)c3ccccc3C2=O)cc1	16µM*	-13%	-16%	-11%	15%	6%
COc1ccc2cc(CNCCOCCOCCNCc3ccc4cc(OC)ccc4c3)ccc2c1	-8%	2%	4µM*	7%	3%	-2%
CCOC(=O)c1ccc(NC(=S)Nc2cccc(C)n2)cc1	1%	-6%	1.3µM*	?	-4%	-8%
C[C@H]1CN([C@@H](C)CO)S(=O)(=O)c2ccc(Br)cc2O[C@H]1CN(C)S(=O)(=O)c1ccccc1	-19%	-16%	-7%	14%	10%	9%
COc1ccc(C(=O)NC(=S)N2CCN(c3ccccc3OC)CC2)cc1	-6%	?	4.5µM*	-17%	2%	12%
O=C(CSc1cn(CC(=O)N2CCCC2)c2ccccc12)Nc1ccccc1C(F)(F)F	-18%	nt	1%	nt	nt	nt
CCOc1ccc(/C=C/C(=O)Nc2sc3c(c2C(=O)OC)C(C(=O)OC)CC3)cc1 (centres undefined)	?	nt	-6%	nt	nt	nt
